Experiment [1] is described as follows: APR_HepG2_CellLoss_72hr: Apredica 72-hour HepG2 Assay for Cell Loss (AID 2282915). The conditions noted are these: high-content imaging. Summed up: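 HepG2 cells exposed 72 h to compound at 0.39–200 uM (10 concentrations, duplicate) in 0.5% DMSO. Fixed with 3.7% formaldehyde and Hoechst 33342-stained. Imaged at 20x; nuclear count gives cell number, fitted bidirectionally versus DMSO.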

Experiment [2] can be described thus: APR_HepG2_P-H2AX_72hr: Apredica 72-hour HepG2 Assay for H2AX Phosphorylation (AID 2282916).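 Also: phospho-histone H2A.x immunostain intensity per cell marking DNA damage.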 The conditions noted are these: imaging, actives raise or lower the signal. Summed up:
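Readout: phospho-H2A.x immunofluorescence (FITC secondary) plus Hoechst nuclear stain, high-content imaging at 20x, six fields/well. HepG2, 72 hr compound exposure, 0.39–200 uM, final DMSO 0.5% v/v. Gain or loss fitted relative to DMSO baseline.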

A short description of experiment [3]: APR_HepG2_MitoticArrest_72hr: Apredica 72-hour HepG2 Assay for Mitotic Arrest (AID 2282918). The conditions noted are these: high-content imaging, actives raise or lower the signal. Summed up: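 Using high-content imaging of fixed HepG2 cells, phospho-histone H3 signal was measured following a 72 hr incubation with ten-point compound dilutions up to 200 uM. DMSO served as the negative control and baseline for bidirectional curve fitting.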

A short description of experiment [4]: APR_HepG2_P-H2AX_24hr: Apredica 24-hour HepG2 Assay for H2AX Phosphorylation (AID 2282920). The conditions noted are these: high-content imaging, actives raise or lower the signal. Summed up:
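Human HepG2 liver cells, treated 24 hr with test chemicals (0.39–200 uM, final DMSO 0.5% v/v), are fixed and co-stained for phospho-H2A.x and c-Jun with Hoechst. Imaged intensity is fitted in both directions against DMSO controls.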

A short description of experiment [5]: APR_HepG2_StressKinase_72hr: Apredica 72-hour HepG2 Assay for Stress Kinase (AID 2282921). The following applies: HepG2 stress kinase (phospho-c-Jun) imaging, actives raise or lower the signal. Summed up: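 Phospho-c-Jun immunofluorescence measured by high-content imaging at 20x, six fields per well; bidirectional curve fitting against DMSO as baseline. Dosing: 0.39–200 uM, 72 h, 0.5% DMSO final.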

Experiment [6] in a line: APR_HepG2_MitoMass_72hr: Apredica 72-hour HepG2 Assay for Mitochondrial Mass (AID 2282924).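 Also: MitoTracker Red CMXRos stain intensity per cell imaged as mitochondrial mass.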 The following applies: high-content imaging, actives raise or lower the signal. Put shortly: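 Read-out: MitoTracker Red fluorescence intensity from automated imaging (20x, six fields per well) in human HepG2 liver cells. Dosing ran 72 hr, 0.39–200 uM, 0.5% DMSO; bidirectional curve fitting versus DMSO baseline.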

A short description of experiment [7]: APR_HepG2_NuclearSize_72hr: Apredica 72-hour HepG2 Assay for Nuclear Size (AID 2282925). The following applies: high-content imaging, actives raise or lower the signal. Put shortly:
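Read-out: nuclear diameter from Hoechst 33342 images (ArrayScan, 20x, six fields/well), via cell-cycle image analysis. HepG2 were dosed 0.39–200 uM for 72 hr in 0.5% DMSO. Bidirectional fit relative to DMSO.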

A short description of experiment [8]: ATG_CRE_CIS: Attagene CIS-FACTORIAL HepG2 Assay for human cAMP Responsive Element (CRE) binding protein 3 (AID 2282926). The following applies: HepG2 CRE cis-reporter, Attagene multiplexed mRNA; actives raise or lower the signal. Put shortly: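 Liver-derived HepG2, transfected with a CRE-containing reporter panel, exposed 24 h; transcript levels sized and quantified by capillary electrophoresis of labelled amplicons; signal changes either way referenced to vehicle.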

Experiment [9] addresses CCAAT/enhancer-binding protein beta (Homo sapiens) (UniProt P17676). The experiment in a line: ATG_C_EBP_CIS: Attagene CIS-FACTORIAL HepG2 Assay for human CCAAT/Enhancer Binding Protein (C/EBP) beta (AID 2282927). The following applies: HepG2 Attagene cis-factorial transcription factor reporter; actives raise or lower the signal. Put shortly:
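HepG2 transiently transfected with multiplexed reporter units under cis-regulatory promoters reporting endogenous C/EBPb activity. After 24 h exposure, reporter mRNA assayed by RT-PCR, fluorescent labelling, HpaI digestion and capillary electrophoresis; bidirectional fitting versus DMSO.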

Experiment [10] in a line: ATG_CMV_CIS: Attagene CIS-FACTORIAL HepG2 Assay for human CMV (Internal Marker) (AID 2282928).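 Also: endpoint acts as a background internal control marker rather than a target.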 The conditions noted are these: HepG2 CMV promoter reporter, transcription factor profiling; actives raise or lower the signal. Put shortly: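 Bidirectional fits against DMSO are applied to reporter mRNA, read by RT-PCR with capillary electrophoresis, from HepG2 cells exposed 24 h. The endpoint serves as an internal CMV background marker within the cis-factorial reporter panel.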

Experiment [11] can be described thus: ATG_DR4_LXR_CIS: Attagene CIS-FACTORIAL HepG2 Assay for human Liver X Receptor (LXR), DR4 submotif (AID 2282929). The following applies: HepG2 Attagene DR4 cis-reporter, mRNA transcription; actives raise or lower the signal. Put shortly:
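HepG2, transient MRTU transfection, cis-element (DR4) promoter; 24 h compound exposure; total RNA → oligo(dT) RT → PCR → 6-FAM primer extension → HpaI cut → CE. Gain/loss vs DMSO, bidirectional fit.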

Experiment [12] deals with Aryl hydrocarbon receptor (Homo sapiens) (UniProt P35869). As to the kind of experiment: ATG_Ahr_CIS: Attagene CIS-FACTORIAL HepG2 Assay for human Aryl Hydrocarbon Receptor (Ahr) (AID 2282930). The conditions noted are these: HepG2 AhR cis-factorial reporter transcription; actives raise or lower the signal. Put shortly:
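HepG2 cells transiently transfected with cis-element-driven multiplexed reporter units; endogenous AhR activity read as reporter mRNA 24 h after dosing, via RT-PCR, 6-FAM labelling, HpaI digestion and capillary electrophoresis. Bidirectional fit relative to DMSO.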

The nature of experiment [13]: ATG_AP_1_CIS: Attagene CIS-FACTORIAL HepG2 Assay for human Activator Protein 1 (AP-1) (AID 2282931). The conditions noted are these: HepG2 Attagene cis-factorial AP-1 reporter mRNA; actives raise or lower the signal. Put shortly:
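Transient MRTU transfection of HepG2 → 24 h chemical treatment → RNA isolation, RT-PCR, 6-FAM labelling, HpaI digest → capillary electrophoresis. Fit: bidirectional, DMSO negative control.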

Experiment [14] is described as follows: ATG_BRE_CIS: Attagene CIS-FACTORIAL HepG2 Assay for human Bone Morphogenetic Protein (BMP) Response Element (BRE) (AID 2282933). The following applies: HepG2 BMP response element reporter, Attagene transcription factor profiling; actives raise or lower the signal. Put shortly: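 A HepG2 multiplex reporter system measured inducible reporter mRNA 24 h post-dosing. Detection: RT-PCR, 6-FAM primer extension, HpaI digestion, capillary electrophoresis. Activity fitted bidirectionally relative to DMSO.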

For experiment [15], the target named is Retinoic acid receptor alpha (Homo sapiens) (UniProt P10276). The experiment in a line: ATG_DR5_RAR_CIS: Attagene CIS-FACTORIAL HepG2 Assay for human Retinoic Acid Receptor Alpha (RARE), DR5 submotif (AID 2282934).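 As to AC50: reporter responds to endogenous RAR alpha beta and gamma in HepG2 not RARA alone.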 The conditions noted are these: HepG2 Attagene cis-factorial RARE DR5 reporter, mRNA; actives raise or lower the signal. Put shortly:
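HepG2 cells transiently transfected with multiplexed reporter units; DR5 cis-element drives reporter through endogenous transcription factors. After 24 h dosing, reporter mRNA quantified by RT-PCR, fluorescent labeling, HpaI digestion and capillary electrophoresis; bidirectional fitting versus DMSO.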

Experiment [16] is described as follows: APR_HepG2_MicrotubuleCSK_72hr: Apredica 72-hour HepG2 Assay for Microtubule CSK Stabilty (AID 2282919). The following applies: HepG2 microtubule cytoskeleton, high-content imaging, actives raise or lower the signal. Summed up:
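HepG2, 72 hr cmpd exposure, 0.39–200 uM (10 pts, duplicate), 0.5% DMSO. 3.7% formaldehyde fix, 0.5% Triton perm, anti-alpha-tubulin/Cy5 plus Hoechst. HCS fluorescence intensity; bidirectional fit vs DMSO baseline; taxol as positive control.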

The nature of experiment [17]: APR_HepG2_StressKinase_24hr: Apredica 24-hour HepG2 Assay for Stress Kinase (AID 2282922). The following applies: HepG2 stress kinase (phospho-c-Jun) imaging, actives raise or lower the signal. Summed up: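 Read-out: phospho-c-Jun immunofluorescence (Cy3 secondary) quantified by high-content imaging at 20x, nuclei defined by Hoechst 33342. Human HepG2 liver cells dosed 24 hr, 0.39–200 uM, DMSO 0.5% v/v; gain or loss of signal fitted relative to DMSO.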

Experiment [18] can be described thus: ATG_AP_2_CIS: Attagene CIS-FACTORIAL HepG2 Assay for human Activator Protein 2 (AP-2) (AID 2282932). The following applies: HepG2 AP-2 cis-reporter, Attagene transcription factor profiling; actives raise or lower the signal. Put shortly:
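Read-out: fluorescent reporter mRNA via RT-PCR and capillary electrophoresis, 24 h post-dose in transiently transfected HepG2. Endogenous factors drive cis-promoter reporters; gain or loss of signal fitted bidirectionally against DMSO.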

Experiment [19] can be described thus: APR_HepG2_p53Act_72hr: Apredica 72-hour HepG2 Assay for p53 Activation (AID 2282923).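 Also: average cellular p53 protein immunofluorescence intensity in HepG2 cells.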 The following applies: high-content imaging, actives raise or lower the signal. Summed up:
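Readout: p53 immunofluorescence quantified by automated high-content imaging at 20x, six fields per well, nuclei located via Hoechst. Dosing ran 72 hr over ten concentrations from 0.39 to 200 uM; bidirectional curve fitting against DMSO baseline.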

Structures are written as SMILES. Calls of active or inactive are those of the source. The calls were made as follows: active = hit-call score of the fitted dose curve at least 0.9, where 1 is the maximum; inactive = score below 0.9.

Aryl hydrocarbon receptor (Homo sapiens), sequence (P35869 whole entry, looked up): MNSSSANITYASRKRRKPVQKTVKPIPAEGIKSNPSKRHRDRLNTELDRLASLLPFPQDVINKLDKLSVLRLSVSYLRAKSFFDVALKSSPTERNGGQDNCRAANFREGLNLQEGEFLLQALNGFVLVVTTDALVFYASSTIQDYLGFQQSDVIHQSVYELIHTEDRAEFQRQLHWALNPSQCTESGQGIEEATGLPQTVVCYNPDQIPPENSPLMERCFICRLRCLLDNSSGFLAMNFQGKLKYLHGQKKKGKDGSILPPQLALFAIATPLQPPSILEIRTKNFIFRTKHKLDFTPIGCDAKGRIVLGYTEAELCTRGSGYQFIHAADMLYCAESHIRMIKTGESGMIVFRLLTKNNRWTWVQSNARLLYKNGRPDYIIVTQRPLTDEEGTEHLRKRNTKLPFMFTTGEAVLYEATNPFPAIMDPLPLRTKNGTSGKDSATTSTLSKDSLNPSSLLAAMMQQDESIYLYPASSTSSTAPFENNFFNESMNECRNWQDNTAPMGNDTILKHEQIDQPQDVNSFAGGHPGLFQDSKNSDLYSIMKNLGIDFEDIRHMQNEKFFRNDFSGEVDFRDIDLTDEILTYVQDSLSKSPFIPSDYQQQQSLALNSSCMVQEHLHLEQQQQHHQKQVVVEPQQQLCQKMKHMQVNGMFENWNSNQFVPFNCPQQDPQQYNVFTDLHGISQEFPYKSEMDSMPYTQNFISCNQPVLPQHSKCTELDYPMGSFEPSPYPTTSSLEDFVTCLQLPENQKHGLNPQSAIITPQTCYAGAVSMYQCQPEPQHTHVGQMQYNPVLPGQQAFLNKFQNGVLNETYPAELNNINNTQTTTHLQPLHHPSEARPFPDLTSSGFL
Retinoic acid receptor alpha (Homo sapiens), sequence (P10276 whole entry, looked up): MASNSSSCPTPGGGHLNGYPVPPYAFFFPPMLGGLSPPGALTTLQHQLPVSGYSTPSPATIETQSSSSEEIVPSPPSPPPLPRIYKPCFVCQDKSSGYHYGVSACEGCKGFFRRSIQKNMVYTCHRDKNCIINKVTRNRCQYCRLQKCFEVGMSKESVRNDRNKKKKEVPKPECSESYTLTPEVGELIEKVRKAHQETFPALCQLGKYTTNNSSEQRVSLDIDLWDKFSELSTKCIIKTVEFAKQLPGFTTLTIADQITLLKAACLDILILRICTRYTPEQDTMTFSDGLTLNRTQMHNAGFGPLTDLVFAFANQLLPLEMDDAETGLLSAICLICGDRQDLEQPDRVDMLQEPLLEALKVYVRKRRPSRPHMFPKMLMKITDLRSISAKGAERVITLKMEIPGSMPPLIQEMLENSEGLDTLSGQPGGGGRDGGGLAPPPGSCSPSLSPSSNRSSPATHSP
CCAAT/enhancer-binding protein beta (Homo sapiens), sequence (P17676 whole entry, looked up): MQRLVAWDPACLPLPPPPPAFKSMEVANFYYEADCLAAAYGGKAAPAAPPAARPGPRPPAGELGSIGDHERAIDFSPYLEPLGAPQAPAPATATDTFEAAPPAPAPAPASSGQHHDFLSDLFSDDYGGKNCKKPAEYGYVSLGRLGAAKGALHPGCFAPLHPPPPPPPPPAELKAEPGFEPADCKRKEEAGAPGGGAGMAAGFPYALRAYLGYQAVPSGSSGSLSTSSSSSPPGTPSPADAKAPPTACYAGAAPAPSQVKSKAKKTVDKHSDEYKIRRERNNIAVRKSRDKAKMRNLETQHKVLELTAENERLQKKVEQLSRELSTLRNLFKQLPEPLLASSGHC

The term AC50 denotes the midpoint of the concentration-response curve, whichever way the signal moves. As for `Clc1nc(Cl)nc(Nc2ccccc2Cl)n1`, the call in experiment [1], in [2], in experiment [3], in [4], in [5] and in experiment [6] was inactive. Besides, the molecule was classed as inactive in experiment [7], in experiment [11], in [12], in experiment [14] and in experiment [15]. Moreover, the AC50 is 76.6 µM (active) in experiment [8], 75.5 µM (active) in [9], 27.4 µM (active) in experiment [10] and 50 µM (active) in experiment [13].
For the molecule `Nc1c(Cl)c(F)nc(OCC(=O)O)c1Cl`, the call in [1], in experiment [2], in experiment [3], in experiment [16], in experiment [4] and in experiment [5] was inactive. The call in experiment [17], in experiment [6], in experiment [8], in experiment [10], in experiment [11] and in experiment [12] was inactive. Further, the result in experiment [13], in [18], in experiment [14] and in [15] was inactive.
In the case of `CC(C)=CC1C(C(=O)OCc2coc(Cc3ccccc3)c2)C1(C)C` (configuration not stated), the AC50 in [1] was 40.1 µM (active); in [16] it was 74.2 µM (active); in experiment [8], 13.2 µM (active); in experiment [11], 73.6 µM (active); in experiment [13] it was 14.3 µM (active); in experiment [14], 15.5 µM (active). In experiment [15], the AC50 is 8.01 µM (active). The outcome in [2], in [3], in experiment [4], in [5], in experiment [6] and in [10] was inactive. Besides, the call in experiment [12] was inactive.
Regarding `CN=C=S`, the AC50 in experiment [1] is 49.2 µM (active); in experiment [8] it was 13.7 µM (active); in experiment [13] it was 13.5 µM (active); in [14] it was 16.5 µM (active). In addition, the result in [2], in [3], in experiment [16], in [4], in experiment [5] and in [19] was inactive. In addition, the call in experiment [6], in [7], in [10], in experiment [11], in [12] and in experiment [18] was inactive. For the same molecule, the result in experiment [15] was inactive.
`COc1cc(Cl)c(OC)cc1Cl`: the molecule was classed as inactive in experiment [1], in [2], in experiment [3], in [4], in [5] and in experiment [19]. In addition, the molecule was called inactive in experiment [6], in [8], in experiment [9], in [10], in [11] and in [12]. Further, the result in experiment [13], in experiment [14] and in experiment [15] was inactive.

(Values after PubChem BioAssay (EPA / NIEHS).)
